In PubChem BioAssay (NCI) one finds growth data, which are given here for 13 compounds.

SMILES strings stand for the structures. The panel holds about 83,000 compounds, 20% with a hit somewhere; the sample as a whole holds those more often.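 Single-dose data. Exposure time 48 hours. Values below 10 considered active.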 Values without a mark were called inactive. Activity calls are given as the source filed them.

Common to all, as to assay: NCI-60 one-dose screen, 48 h (100 = growth as untreated, 0 = no growth, -100 = all killed)
Holding throughout (conditions): 10 µM unless noted

The subject of assay [1] is SK-MEL-2 melanoma.
The subject of assay [2] is EKVX NSCLC.
Assay [3] has as its system SN12C renal.
The subject of assay [4] is UO-31 renal.
Assay [5] concerns TK-10 renal.
For assay [6], the system named is ACHN renal.
Assay [7] relates to CAKI-1 renal.
Assay [8] has as its system A498 renal.
Assay [9] concerns CCRF-CEM leukemia.
The test system of assay [10] is MOLT-4 leukemia.

For `FC1(F)CCN(Cc2c[nH]c3cc(Cl)ccc23)C[C@H]1CCc1ccccc1`, the growth was 76.6% in [1]; 63% in assay [2]; 54.3% in [3]; 42% in assay [4]; 61.6% in assay [5]; 62.5% in [6]. Further, the growth in [7] was 62.1%; in assay [8], 82%; in assay [9], 45.9%; in assay [10], 26.7%.

`COc1cccc(CC(C)=C(c2ccc(OCCCN(C)C)cc2)c2ccc(OCCCN(C)C)cc2)c1`: the growth is -76.5% (active) in [1]; -83.9% (active) in [2]; -84.7% (active) in assay [3]; -97.8% (active) in assay [4]; -93% (active) in assay [5]; -98.3% (active) in assay [6]. Also, the growth in assay [7] was -97.7% (active); in [8], 18.6%; in assay [9], -53.3% (active); in assay [10], -61.4% (active).

For `COc1c(B(O)O)cccc1-c1nc2c(F)cc3n[nH]c(C)c3c2c2c1CCCC2`, the growth in [1] is -10.3% (active); in assay [2] it was 34.8%; in assay [3], 19.3%; in [4] it was -2.78% (active); in assay [5], -2.49% (active); in [6] it was 8.08% (active). Besides, the growth in assay [7] was 0.215% (active); in assay [8], -53.6% (active); in assay [9] it was 17.7%; in [10] it was 28.7%.

Turning to `c1ccc(C(CC2=NCCCN2)c2ccccc2)cc1`, the growth was 108% in assay [1]; 97.2% in assay [2]; 90.9% in [3]; 76.8% in assay [4]; 110% in assay [5]; 104% in [6]. For the same compound, the growth is 97.6% in [7], 111% in assay [8], 9.65% (active) in assay [9] and 92.7% in [10].

`Fc1ccc2c(CN3CCO[C@H](COc4cccc(Cl)c4)C3)c[nH]c2c1`: the growth in assay [1] was 71.1%; in assay [2], 74.3%; in assay [3] it was 49.1%; in [4], 51.4%; in [5], 22.1%; in [6], 46.8%. The growth in assay [7] was 65.3%; in [8], 53.9%; in [9], 38.5%; in assay [10] it was 25.9%.

Regarding `N#Cc1nc(-c2ccc(Cl)cc2)cc(-c2ccc(Nc3nc(N4CCCCC4)nc(N4CCCCC4)n3)cc2)c1N`, the growth was 106% in assay [1]; 91.8% in [2]; 104% in assay [3]; 80% in assay [4]; 120% in assay [5]; 96.8% in [6]. In addition, the growth was 83.8% in assay [7], 110% in [8], 107% in assay [9] and 99.2% in [10].

In the case of `N=c1n(Cc2ccccc2)c(N)cc(=O)n1Cc1ccccc1`, the growth was 94.6% in assay [1]; 0.834% (active) in assay [2]; 12.8% in [3]; 13.4% in [4]; 16.4% in assay [5]; 4.21% (active) in assay [6]. Also, the growth is 0.138% (active) in assay [7], 40.6% in [8], 21.4% in [9] and -28.6% (active) in assay [10].

As for `C/C(=C\C(=N\N=C(N)N)c1ccc(Cl)cc1)c1ccc(Cl)cc1`, the growth in [1] was -86.4% (active); in assay [2], -28.2% (active); in assay [3] it was -73.8% (active); in assay [4], -80.1% (active); in [5], -83.4% (active); in assay [6] it was -85.8% (active). Further, the growth in [7] was -58.4% (active); in assay [8] it was -93.6% (active); in assay [9] it was -22.5% (active); in assay [10], -48% (active).

As to `CC(=O)O[C@H]1[C@H](CC#CC#CC[C@@H]2C[C@]3(C)[C@H]4CC=C5[C@H]6[C@@H](C)[C@H](C)CC[C@]6(C(=O)NCCN(CCN)CCN)CC[C@@]5(C)[C@]4(C)CC[C@H]3C(C)(C)[C@H]2OC(C)=O)C[C@]2(C)[C@H]3CC=C4[C@H]5[C@@H](C)[C@H](C)CC[C@]5(C(=O)NCCN(CCN)CCN)CC[C@@]4(C)[C@]3(C)CC[C@H]2C1(C)C`, the growth in assay [1] was 67%; in [2], -6.42% (active); in assay [3], 51.9%; in [4], 33.7%; in [5], 110%; in assay [6], 75.9%. For the same compound, the growth in assay [7] is 35%; in assay [8], 122%; in assay [9], 19.8%; in assay [10] it was 26.8%.

As to `COC(=O)CNS(=O)(=O)c1ccc2c(c1)Cc1cc(S(=O)(=O)NCC(=O)OC)ccc1-2`, the growth in assay [1] was 108%; in [2] it was 99.6%; in assay [3] it was 97.5%; in assay [4] it was 87.1%; in assay [5] it was 107%; in assay [6], 102%. Further, the growth in assay [7] is 92.1%; in assay [8], 106%; in assay [9], 104%; in [10] it was 99.8%.

`Nc1nc(N)c2cc(CNc3ccc(Cl)c(Cl)c3)ccc2n1`: the growth was 42% in assay [1]; 31.4% in [2]; 27.4% in assay [3]; 0.0737% (active) in assay [4]; 31.5% in assay [5]; 22.5% in assay [6]. The growth in [7] was 14.8%; in assay [8], 43.1%; in assay [9], 2.81% (active); in assay [10], -44.2% (active).

Turning to `N[C@@H](CO)C(=O)O`, the growth in [1] was 116%; in assay [2], 84.3%; in [3], 101%; in assay [4], 83.4%; in [5] it was 125%; in assay [6], 107%. Moreover, the growth in assay [7] was 91.2%; in assay [8], 85.3%; in [9] it was 94.8%; in [10] it was 101%.

Take `CCc1ccc(Nc2ncnc3c2cnn3-c2cccc(Br)c2)cc1`: the growth was 108% in [1]; 102% in [2]; 101% in [3]; 85.6% in assay [4]; 107% in assay [5]; 108% in [6]. In addition, the growth in assay [7] was 89.3%; in assay [8] it was 70.7%; in [9], 131%; in assay [10], 101%.
